ERa SRC1 pot: ER-alpha (human) coactivator binding potentiation. 86,000 tested, 1.3% active. coactivator binding (% of control), % at 25.6 µM. TR-FRET ERalpha-LBD/SRC-Cy5 coactivator binding, 2 h; 100 = basal binding, no effect. AID 639; in the data active means activity above about 200%;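 further: binding measured in presence of low estradiol as agonist stimulus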
ERa coact inh: blocks coactivator binding to human estrogen receptor alpha; 86,000 tested, 1.7% active; inhibition, % at 25.6 µM; P03372; TR-FRET ER-alpha LBD / SRC-1 peptide, estradiol-bound; in the data active means inhibition above about 50%
FAK blocker: blocks human focal adhesion kinase activity; biochemical FAK kinase activity assay; inhibition, %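 (tested at 7 µM)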; 97,000 tested, 0.84% active; AID 727; in the data active means inhibition above about 19%
ERb coact inh: blocks coactivator binding to human estrogen receptor beta | TR-FRET ER-beta LBD / SRC1-Cy5 peptide binding; receptor agonist-loaded with 1 µM estradiol | inhibition, % at 25.6 µM | 86,000 tested, 1.3% active;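 active means compounds whose percent inhibition of the receptor-coactivator binding signal exceeds about 50% in the single-dose screen, limit read from the data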
Each line names hits and unclear results; the compound was inactive in the other large screens; [ ] = remark or other dose. Most compounds without a hit are left out; they make up all but 3.2% or so of the library.

COc1ccccc1CNC(=O)c1c(O)c2cc(OC)c(OC)cc2[nH]c1=O	ERa coact inh 57[fluorescence artefact?]
CN(C)S(=O)(=O)c1ccc(C(=O)Nc2nc(-c3cccs3)cs2)cc1	none
CCOC(=O)c1cc(CC)sc1NC(=O)c1ccc2c(c1)OCCO2	ERa SRC1 pot 466[fluorescence artefact?]
O=S(=O)(Nc1ccc(Cl)c(C(F)(F)F)c1)c1cnc[nH]1	none (no result: FAK blocker)
Cc1ccc(NC(=O)CCC(=O)O)cc1F	none
Cc1ccc(S(=O)(=O)N2CCCC2c2nc3ccccc3s2)cc1 (configuration not stated)	none (no result: ERa SRC1 pot, ERa coact inh, ERb coact inh)
C1=C(c2ccc(-c3ccccc3)cc2)Nc2ncnn2C1c1ccco1 (configuration not stated)	ERa coact inh 69[fluorescence artefact?]
CCC(CC)C(=O)NCc1ccc2c(c1)cc(C)n2C	none (no result: ERa SRC1 pot, ERa coact inh, ERb coact inh)
O=S(=O)(c1ccc2oc(-c3ccncc3)nc2c1)c1ccc2oc(-c3ccncc3)nc2c1	ERa SRC1 pot 237[fluorescence artefact?], ERb coact inh 51[fluorescence artefact?] (no result: FAK blocker)
O=C(c1cn(-c2ccccc2)nc1-c1ccncc1)n1nnc2ccccc21	ERa SRC1 pot 216
CC(C)CC(=O)Nc1ccc(OCC(=O)O)cc1	none
C/C(N)=C(/C#N)C(=O)CSc1nnc(Nc2cccc(C)c2)s1	ERa coact inh 91[fluorescence artefact?], ERb coact inh 96[fluorescence artefact?]
C=CCn1c(SCC(=O)Nc2sccc2C(N)=O)nc2ccc(Cl)cc2c1=O	ERa coact inh 64[fluorescence artefact?]
CCn1c2ccccc2c2nnc(SCN3C(=O)c4ccccc4C3=O)nc21	none (no result: FAK blocker)
Fc1ccc2c(c1)C1C=CCC1C(c1cc3c(cc1Br)OCO3)N2 (configuration not stated)	none (no result: ERa SRC1 pot, ERa coact inh, ERb coact inh)
O=C(O)c1ccc2c(c1)[C@@H]1C=CC[C@@H]1[C@H](c1ccccn1)N2	ERa coact inh 68, ERb coact inh 86
CC(=O)Oc1ccc2ccccc2c1C(NC(=O)Cc1ccccc1)c1ccc(Cl)cc1 (configuration not stated)	none (no result: ERa SRC1 pot, ERa coact inh, ERb coact inh)
O=C(CSc1nnc(-c2ccncc2)n1-c1ccc(F)cc1)NC(=O)NCc1ccco1	ERa coact inh 68[fluorescence artefact?], ERb coact inh 55[fluorescence artefact?]
CCOC(=O)c1c(NC(=O)c2cccs2)sc2c1CCC2	ERa SRC1 pot 263[fluorescence artefact?] (no result: FAK blocker)
CCOC(=O)c1c(NS(=O)(=O)c2ccc(Br)cc2)sc2c1CCC2	ERa coact inh 61[fluorescence artefact?], ERb coact inh 56
CCOC(=O)C1CCCN(C(=O)c2ccc(CS(=O)(=O)c3ccc(C)cc3)o2)C1 (configuration not stated)	ERb coact inh 55
Cc1sc(NC(=O)CSc2nnc(COc3ccc(Cl)cc3)n2C)c(C#N)c1C	ERa SRC1 pot 317[fluorescence artefact?]
Cc1cc2cc(CNC(=O)Nc3ccccc3)ccc2n1C	ERa SRC1 pot 222[fluorescence artefact?]
O=Cc1cn(-c2ccccc2)nc1-c1cc2c(ccc3ccccc32)oc1=O	ERa SRC1 pot 230[fluorescence artefact?], ERa coact inh 52
CCCn1c(=O)c(C(=O)Nc2ccccc2C(=O)OCC)c(O)c2ccccc21	none (no result: FAK blocker)
O=c1cc(O)nc(SCc2ccccc2)n1-c1ccc(F)cc1	none (no result: ERa SRC1 pot, ERa coact inh, ERb coact inh)
O=C(NCc1ccco1)c1cc(C(=O)C2CC2)c[nH]1	none (no result: ERa SRC1 pot, ERa coact inh, ERb coact inh)
Cc1ccc(OCc2ccoc2C(=O)O)cc1C	ERa coact inh 62, ERb coact inh 66
COc1ccc(OCC(O)Cn2c(Nc3cccc(C)c3)nc3c2c(=O)n(C)c(=O)n3C)cc1 (configuration not stated)	none (no result: FAK blocker)
CCC(C)n1c(=O)c(C(=O)Nc2ccccc2S(N)(=O)=O)c(O)c2ccccc21 (configuration not stated)	ERa SRC1 pot 208 (no result: FAK blocker)
COc1cccc(-c2nnc3n2N=C(c2cccc(Br)c2)CS3)c1	none
CCCCCn1c(SCC#N)nc2cc(C(=O)NC3CCCCC3)ccc2c1=O	none (no result: FAK blocker)
CN(CCOc1ccc(Cl)cc1)c1ccc(S(=O)(=O)N2CCCCC2)cn1	ERa SRC1 pot 236[fluorescence artefact?]
COc1ccc(-c2cc(-c3ccc(OC)cc3)c(C#N)c(SC)n2)cc1	ERa SRC1 pot 458[fluorescence artefact?]
CN(C)c1ncc(C2=C(Cl)C(=O)C(N3CCCC3)=C(Cl)C2=O)s1	ERa coact inh 97[fluorescence artefact?], FAK blocker 39, ERb coact inh 94[fluorescence artefact?]
COc1ccc(Cl)cc1NC(=O)CSc1ncnc2c1oc1ccccc12	ERa SRC1 pot 230 (no result: FAK blocker)
CC1Cc2ccccc2N1C(=O)CSc1nnnn1C1CCCC1 (configuration not stated)	none
O=C(Nc1nc(-c2cccs2)cs1)c1ccc(S(=O)(=O)N2CCCC2)cc1	ERb coact inh 51[fluorescence artefact?]
CCOc1cc(CNc2ncc(-c3ccc(OC)cc3)n2C)ccc1O	none
CCOC(=O)c1c(NC(=O)CSc2nnc(-c3ccco3)o2)sc(C(C)=O)c1C	none
Cc1ccc(C)c(/C(O)=C2/C(=O)C(=O)N(CCN3CCOCC3)C2c2ccco2)c1 (configuration not stated)	ERb coact inh 51
Cc1cccc(-n2nnc(C(=O)Nc3ccc(F)cc3)c2N)c1	ERa coact inh 63[fluorescence artefact?]
Cc1ccc(-c2nnn(CC(=O)Nc3ccc4nn(-c5ccccc5)nc4c3)n2)o1	ERa coact inh 58
O=C(c1ccco1)c1nnn(Cc2ccccc2)c1-c1ccccc1	none
CCOc1cccc2sc(NC(=O)c3ccc(Br)s3)nc12	ERa SRC1 pot 433[fluorescence artefact?]
CCOC(=O)c1c(NC(=O)CSc2nnc(-c3cccnc3)o2)sc(C(C)=O)c1C	ERa SRC1 pot 204[fluorescence artefact?]
Cc1ccc(C2/C(=C(/O)c3ccccc3)C(=O)C(=O)N2CCN2CCOCC2)o1 (configuration not stated)	none
COc1ccc(S(=O)(=O)Nc2ccc(O)c(Sc3ncn[nH]3)c2)cc1	none
COC(=O)c1ccc2c(=O)n(CC3CCCO3)c(SCC(=O)Nc3ccccc3OC)nc2c1 (configuration not stated)	none
COCCCNC(=O)Cn1cc2c(n1)CCC(C)C2 (configuration not stated)	ERa SRC1 pot 205 (no result: FAK blocker)
Cc1c(CN(C)CCc2ccccc2)c(=O)n(-c2ccccc2)n1C	none
O=C(Nc1ccccc1)O/N=C(\c1ccccc1)c1ccccn1	none (no result: ERa SRC1 pot, ERa coact inh, ERb coact inh)
O=C(NCC1CCCO1)C1c2ccccc2C(=O)N1C1CCCCCC1 (configuration not stated)	none
Cc1ccc(/C=N\NC(=O)c2csnn2)cc1	none (no result: ERa SRC1 pot, ERa coact inh, ERb coact inh)
N#Cc1cn(-c2ccccc2)nc1-c1cc2ccccc2oc1=O	ERa SRC1 pot 212[fluorescence artefact?]
Cc1nc2ccccc2nc1N1CCC(C)CC1	none
CCOC(=O)c1cnn(-c2nc(C)nc3sc4c(c23)CCC4)c1N	none (no result: FAK blocker)
COC(=O)c1cc(NC(=O)Cn2c(=O)cnc3ccccc32)cc(C(=O)OC)c1	ERa coact inh 55
NC(=O)CSc1nnc(Cc2csc(Nc3ccc(F)cc3)n2)n1Cc1ccccc1	none
CCOC(=O)N1CCC(N2C(=O)c3ccc(C(=O)NC4CCCCCC4)cc3C2=O)CC1	none (no result: FAK blocker)
CCOC(=O)c1c(N2C(=O)C=CC2=O)sc(C)c1C	none (no result: ERa SRC1 pot, ERa coact inh, ERb coact inh)
CCOC(=O)c1cc(CC)sc1NC(=O)C(c1ccccc1)c1ccccc1	none
COc1ccc(-c2cc(C(=O)Nc3cc(C)nn3-c3ccccc3)no2)cc1	none
COC(=O)C(NC(=O)c1ccc(F)cc1)(Nc1nc(C)cs1)C(F)(F)F (configuration not stated)	none (no result: ERa SRC1 pot, ERa coact inh, ERb coact inh)
N#Cc1ccsc1NC(=O)COc1ccc(-c2nnco2)cc1	ERa coact inh 80[fluorescence artefact?] (no result: FAK blocker)
CCOC(=O)c1c(NC(=O)CSc2nnc(C)s2)sc2c1CCN(C)C2	ERa coact inh 85[fluorescence artefact?]
CCC1=NN=C(c2ccc(F)cc2)C(c2c[nH]c3ccccc23)N1O (configuration not stated)	ERa SRC1 pot 686[fluorescence artefact?]
Cc1ccc(-c2nc3cc(NC(=O)C(C)C)ccc3o2)cc1	none
Cc1ccc(C)c2[nH]c(=O)c(C(c3nnnn3Cc3ccco3)N3CCc4ccccc4C3)cc12 (configuration not stated)	ERa SRC1 pot 220[fluorescence artefact?]
COc1ccc(N2C(=O)[C@@H]3[C@H](C2=O)[C@H]2c4ccccc4C=CN2[C@@H]3C(=O)Nc2ccccc2)cc1	none

Compound activity from PubChem BioAssay.
